TIM10 inh: inhibits growth of TIM10 yeast strain; AID 463195; inhibition, % at 10 µM; hit rate 1.4% among 330,000; S. cerevisiae TIM10 strain growth, BacTiter-Glo luminescence, 24 h;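 active = inhibition of 40% or more at the single tested concentration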;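 note: wild-type TIM10 isogenic control strain grown at permissive 25 °C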
PfHsp90 yeast 2: reduces growth (ATP signal) of yeast expressing P. falciparum Hsp90; inhibition, % at 9.4 µM; hit rate 0.32% among 310,000; S. cerevisiae expressing PfHsp90, BacTiter-Glo ATP, 48 h; yeast lacking PDR1 and PDR3 efflux regulators;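 active = every replicate shows inhibition above about 80%, whatever the replicate mean, limit read from the data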;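 note: 0% = DMSO neutral controls and 100% = 20 µM radicicol positive controls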
tim23-1 inh: tim23-1 yeast growth inhibition; S. cerevisiae tim23-1 growth, BacTiter-Glo luminescence, 24 h; inhibition, % at 20 µM; hit rate 1.3% among 330,000;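 active = growth inhibition of the mutant yeast at or above 50%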;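 note: temperature-sensitive mutant grown at 25 °C; plate controls were DMSO-treated mutant yeast for no effect and medium wells lacking yeast for full effect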
tim10-1 inh: tim10-1 yeast growth inhibition. S. cerevisiae tim10-1 ts strain growth, BacTiter-Glo, 24 h. inhibition, % at 20 µM. hit rate 2.2% among 330,000;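 active = inhibition of at least 40%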;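 note: mutant grown at 25 °C; 0% = DMSO wells with yeast and 100% = wells holding no yeast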
V-ATPase pH: alters yeast V-ATPase proton transport; response, % at 10 µM; S. cerevisiae, pHLuorin cytosolic pH fluorescence; hit rate 0.37% among 350,000; in the data active = response mostly above about 7.3%, no sharp cut-off; inactive = mostly below about 5.4%; note: actives read high
tim10-1 conf: tim10-1 yeast growth inhibition, confirmed; shares compounds with tim10-1 inh; S. cerevisiae tim10-1 ts strain growth, BacTiter-Glo, 24 h; inhibition, % at 20 µM; hit rate 56% among 7,400; AID 463213;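 active = inhibition of yeast growth at or above a set limit in either of two repeat tests at 20 µM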;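 note: tim10-1 mutant grown at permissive 25 °C to find synthetic lethal compounds; 0% = DMSO yeast wells and 100% = medium wells without yeast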
TIM10 conf: TIM10 yeast growth inhibition, confirmed | shares compounds with TIM10 inh | S. cerevisiae tim10 strain growth, BacTiter-Glo luminescence, 24 h | inhibition, % at 10 µM | hit rate 63% among 4,600 | AID 463215;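 active = inhibition of yeast growth at or above a set limit in either of two replicates at 10 µM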;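 note: this counterscreen used the strain with wild-type TIM10; 0% = yeast with DMSO and 100% = medium wells lacking yeast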
tim23-1 conf: confirmation of tim23-1 mutant yeast growth inhibitors | S. cerevisiae tim23-1 growth, BacTiter-Glo luminescence, 24 h | inhibition, % at 20 µM | AID 463218 | shares compounds with tim23-1 inh | hit rate 83% among 4,400;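 active = inhibition above about 39% in either of two replicate wells at 20 µM, limit read from the data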;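 note: temperature-sensitive tim23-1 mutant grown at 25 °C; 0% = DMSO wells with yeast and 100% = medium wells without yeast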
Starred values were filed as active, the others as inactive. Most compounds without a hit are left out; they make up all but 3.7% or so of the library.

For CCCCC(=O)Nc1ccc(NC(=O)CCCC)nc1 the results were TIM10 inh 2, PfHsp90 yeast 2 8, tim23-1 inh 20, tim10-1 inh 12 and V-ATPase pH -1.
`CCOC(=O)C1(Cc2cccc(Cl)c2)CCCN(C(=O)c2ccc(COC)s2)C1` (configuration not stated) gave TIM10 inh -16, tim23-1 inh 22, tim10-1 inh 3 and V-ATPase pH 1.
Screening Clc1ccc(-c2csc(-c3cccnc3)n2)s1 returned TIM10 inh 18, PfHsp90 yeast 2 -18, tim23-1 inh 34, tim10-1 inh 28 and V-ATPase pH 1.
`COc1cccc(/C=C2\SC(=S)N(CCCC(=O)N(CCO)c3ccccc3)C2=O)c1` gave TIM10 inh 24, PfHsp90 yeast 2 -27, tim23-1 inh 50*, tim10-1 inh 44*, V-ATPase pH -2, tim10-1 conf 30 and tim23-1 conf 54*.
For N/C(=N\OC(=O)c1cc(-c2ccccc2)nc2ccccc12)c1ccccn1 the results were TIM10 inh 84*, PfHsp90 yeast 2 8, tim23-1 inh 81*, tim10-1 inh 54*, V-ATPase pH 2, tim10-1 conf 31*, TIM10 conf 89* and tim23-1 conf 63*.
Screening Cc1cc(=O)[nH]c(-n2ncc(C#N)c2N)n1 returned TIM10 inh 10, PfHsp90 yeast 2 15, tim23-1 inh 8, tim10-1 inh -5 and V-ATPase pH 2.
`Cc1cccc(C)c1NC(=S)NC(=O)CCc1ccccc1` gave TIM10 inh 47*, PfHsp90 yeast 2 15, tim23-1 inh 56*, tim10-1 inh 51*, V-ATPase pH -1, tim10-1 conf 35*, TIM10 conf 36* and tim23-1 conf 42*.
Screening Cc1ccccc1OCC(=O)NC(=S)Nc1cccc2cc(O)ccc12 returned TIM10 inh 25, PfHsp90 yeast 2 -12, tim23-1 inh 63*, tim10-1 inh 57*, V-ATPase pH 4, tim10-1 conf 55* and tim23-1 conf 49*.
`N#CCSc1ccccc1NC(=O)COC(=O)C1CCN(C(=O)c2ccc(Cl)cc2)CC1` gave V-ATPase pH 3.
`O=C(C1CCC1)N1CCc2cc(S(=O)(=O)NCC3COc4ccccc4O3)ccc21` (configuration not stated) gave TIM10 inh 26, PfHsp90 yeast 2 -22, tim23-1 inh 1, tim10-1 inh 11 and V-ATPase pH -1.
`O=C(Nc1ccc(Cl)c(Cl)c1)N1N=CCC1c1ccccc1` (configuration not stated) gave TIM10 inh 33, PfHsp90 yeast 2 3, tim23-1 inh 52*, tim10-1 inh 56*, V-ATPase pH -5, tim10-1 conf 46* and tim23-1 conf 57*.
Cc1ccc(NC(=O)CN(C)C(=O)COc2cccc3ccc(C)nc23)cc1 was read as TIM10 inh 3, PfHsp90 yeast 2 38, tim23-1 inh -4, tim10-1 inh 5 and V-ATPase pH 1.
For Cc1noc(C)c1S(=O)(=O)N1CCCC(C(=O)NCc2ccccc2Cl)C1 (configuration not stated) the results were TIM10 inh -7, PfHsp90 yeast 2 3, tim23-1 inh -4, tim10-1 inh -8 and V-ATPase pH 2.
COc1ccc(C2C3C=CCC(c4cccc(-c5ccc(C)cc5)c4)C3C(=O)N2Cc2ccccc2)cc1Cl (configuration not stated) was read as TIM10 inh 56*, PfHsp90 yeast 2 -5, tim23-1 inh 53*, tim10-1 inh 46*, V-ATPase pH 4, tim10-1 conf 40*, TIM10 conf 22 and tim23-1 conf 54*.
For Cc1ccc(/C(N)=N/OC(=O)CCC2CCCCC2)cc1 the results were TIM10 inh 83*, tim23-1 inh 77*, tim10-1 inh 60*, V-ATPase pH 6, tim10-1 conf 44*, TIM10 conf 82* and tim23-1 conf 71*.
`COc1ccccc1Nc1nc(-c2cccnc2)cs1` gave TIM10 inh 21, PfHsp90 yeast 2 9, tim23-1 inh 31, tim10-1 inh -30 and V-ATPase pH 4.
`Cc1nn(-c2ccccc2)c2[nH]c(=O)c(CNCC3CCCO3)cc12` (configuration not stated) gave TIM10 inh 6, PfHsp90 yeast 2 -11, tim23-1 inh -5, tim10-1 inh 9 and V-ATPase pH -11.
O=C(O)CSCC(=O)Nc1ccc(Cl)cc1C(F)(F)F was read as TIM10 inh -8, PfHsp90 yeast 2 -16, tim23-1 inh 8, tim10-1 inh 1 and V-ATPase pH 3.
Screening c1nc(Nc2ccc(N3CCOCC3)cc2)c2ccsc2n1 returned TIM10 inh -15, PfHsp90 yeast 2 7, tim23-1 inh 7, tim10-1 inh 8 and V-ATPase pH 1.
Screening N#C/C(=C\c1ccccc1Br)C(=O)NC1CC1 returned TIM10 inh 67*, PfHsp90 yeast 2 -56, tim23-1 inh 84*, tim10-1 inh 54*, V-ATPase pH 2, tim10-1 conf 60*, TIM10 conf 83* and tim23-1 conf 82*.
Screening Cn1nc(-c2ccc(Cl)cc2)nc2c(=O)n(C)c(=O)nc1-2 returned TIM10 inh 95*, tim23-1 inh 77*, tim10-1 inh 93*, tim10-1 conf 92*, TIM10 conf 99* and tim23-1 conf 80*.
Screening CC1Cc2ccccc2N1C(=S)NC(=O)c1cccc(Br)c1 (configuration not stated) returned TIM10 inh 59*, PfHsp90 yeast 2 -165, tim23-1 inh 52*, tim10-1 inh 44*, V-ATPase pH 2, tim10-1 conf 32*, TIM10 conf 5 and tim23-1 conf 58*.
Screening COc1ccc2c(c1)C(=O)N(c1ccc(C)cc1C)C(=O)C2 returned TIM10 inh -4, PfHsp90 yeast 2 -7, tim23-1 inh 45, tim10-1 inh 22 and V-ATPase pH -1.
Screening Cc1cccc(/C(N)=N/OC(=O)Cc2cccc3ccccc23)c1 returned TIM10 inh 76*, PfHsp90 yeast 2 -3, tim23-1 inh 54*, tim10-1 inh 62*, V-ATPase pH 1, tim10-1 conf 69*, TIM10 conf 79* and tim23-1 conf 60*.
For N/C(Cc1ccccc1)=N\OC(=O)c1cccc2ccccc12 the results were TIM10 inh 85*, PfHsp90 yeast 2 -8, tim23-1 inh 68*, tim10-1 inh 77*, V-ATPase pH -5, tim10-1 conf 57*, TIM10 conf 91* and tim23-1 conf 50*.
CC(C)Oc1ccc(/C=C(\C#N)C(=O)NC2CC2)cc1 was read as TIM10 inh -13, PfHsp90 yeast 2 1, tim23-1 inh 10, tim10-1 inh -6 and V-ATPase pH 0.

From PubChem
